Sampled rows, rich in hits. Any-hit rate of the full collection: about 3%.
SENP8 block-1 – inhibitors of human SENP8 protease. AID 602440. inhibition, % at 20 µM. recombinant SENP8, Nedd8 substrate fluorescence. actives 0.64% (n = 360,000); in the data active = inhibition mostly above about 40%, no sharp cut-off; inactive = mostly below about 27%
Target sequence (Q96LD8 whole entry, looked up): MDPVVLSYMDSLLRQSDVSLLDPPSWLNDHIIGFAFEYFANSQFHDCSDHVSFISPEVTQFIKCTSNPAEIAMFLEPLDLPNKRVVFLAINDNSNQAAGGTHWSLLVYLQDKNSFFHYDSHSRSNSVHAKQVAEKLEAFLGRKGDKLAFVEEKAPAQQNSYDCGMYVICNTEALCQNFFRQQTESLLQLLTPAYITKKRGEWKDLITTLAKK
SENP7 block – blocks the human protease SENP7 | Q9BQF6 | recombinant SENP7, Z-RLRGG-aminoluciferin luminescence, 40 min | inhibition, % at 5 µM | actives 1.5% (n = 330,000) | AID 434973;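 active = inhibition above about 50% at the single test dose, limit read from the data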;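 also: plate controls were DMSO with enzyme for no effect and no enzyme buffer wells for full effect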
TRAIL sens C8 – sensitizes caspase-8 expressing cells to TRAIL. actives 1% (n = 360,000). AID 624354. NB7+C8 cells + TRAIL, ATPlite viability luminescence. inhibition (viability loss, TRAIL sensitization), % at 10 µM;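 active = compounds causing at least 50% loss of cell viability in the single-dose screen, relative to plate controls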
PPC-1+TRAIL kill – PPC-1 cancer cell killing with TRAIL present; PPC-1 cells + TRAIL, ATPLite viability luminescence; cell killing (% activity), % at 4 µM or 5 µM; actives 0.41% (n = 220,000); AID 1443;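 active = cell killing above 50% in the first pass at 4 µM, then a duplicate retest at 5 µM averaging 50% or more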;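 also: plate controls were cells with TRAIL plus DMSO for no effect and medium-only wells lacking cells for full effect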
SENP8 block-2 – blocks the human protease SENP8. Q96LD8. inhibition, % at 10 µM. actives 1.2% (n = 330,000). purified SENP8, Z-RLRGG-aminoluciferin cleavage, luminescence. AID 2540; in the data active = inhibition above about 50%
SENP6 inh – inhibitors of human SENP6 protease | Q9GZR1 | Recombinant SENP6 catalytic domain, aminoluciferin luminescence | inhibition, % at 10 µM | actives 1.8% (n = 330,000) | AID 2599;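 active = inhibition above about 50% at the single tested dose, limit read from the data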;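 also: plate controls were DMSO wells with enzyme for no effect and DMSO wells lacking enzyme for full effect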
SENP8 confirm – human SENP8 inhibition, confirmed; shares compounds with SENP7 block; Recombinant SENP8, Z-RLRGG-aminoluciferin luminescence, 60 min; inhibition, % at 12.5 µM; actives 40% (n = 6,200);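 active = mean inhibition across replicates above about 50%, limit read from the data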
SENP6 confirm – confirmation of human SENP6 protease inhibitors; shares compounds with SENP7 block; recombinant SENP6, Z-RLRGG-aminoluciferin luminescence; inhibition, % at 12.5 µM; actives 58% (n = 6,200); AID 488915
SENP7 conf – human SENP7 inhibition, confirmed; recombinant SENP7, Z-RLRGG-aminoluciferin luminescence, 40 min; actives 69% (n = 6,200); inhibition, % at 12.5 µM; AID 488917; shares compounds with SENP7 block
Casp3 SENP sel – caspase-3 inhibition (SENP selectivity assay) | shares compounds with SENP7 block | purified caspase-3, Z-DEVD-aminoluciferin luminescence, 60 min | inhibition, % at 12.5 µM | actives 60% (n = 6,200) | AID 488918;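 active = mean inhibition above about 50%, limit read from the data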;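 also: plate controls were enzyme with DMSO for no effect and wells without caspase-3 for full effect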
Target sequence (P42574 28-227 limits assumed): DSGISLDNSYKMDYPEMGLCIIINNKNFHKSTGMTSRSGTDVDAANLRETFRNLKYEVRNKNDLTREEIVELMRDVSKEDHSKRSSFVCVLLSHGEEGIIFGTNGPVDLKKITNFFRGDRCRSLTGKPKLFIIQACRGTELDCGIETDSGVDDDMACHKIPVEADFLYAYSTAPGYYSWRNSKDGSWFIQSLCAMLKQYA
Luc interf – counter-screen for SENP inhibitors: luminescence interference; shares compounds with SENP7 block; AID 488919; inhibition, % at 12.5 µM; actives 39% (n = 6,200); Pre-incubated SENP8/Z-RLRGG-aminoluciferin, luciferase luminescence interference;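 active = mean inhibition above about 50% when retested at one dose, limit read from the data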;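 also: plate controls were DMSO wells with completed reaction for no effect and substrate without enzyme for full effect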
Active calls of the source: *; nt = not tested or not shown.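 The calls were made as follows, unless noted: active = mean inhibition above about 50% in the one-dose retest (limit read from the data); inactive = the rest.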

SMILES	SENP8 block-1	SENP7 block	TRAIL sens C8	PPC-1+TRAIL kill	SENP8 block-2	SENP6 inh	SENP8 confirm	SENP6 confirm	SENP7 conf	Casp3 SENP sel	Luc interf
O=C(C1CCC1)N1CCN(S(=O)(=O)c2ccc(Br)cc2Cl)CC1	4	-7	3	nt	-9	-6	nt	nt	nt	nt	nt
O=C(NN=C1CCCC1)c1n[nH]c2c1CCCC2	16	45	9	12	39	68*	58*	68*	87*	90*	51*
C=CCNC(=S)Nc1cccc2ccccc12	-49	-1	-3	9	-1	-9	nt	nt	nt	nt	nt
Cc1ccc2nc(SCC(=O)c3c(N)n(C4CC4)c(=O)[nH]c3=O)[nH]c2c1	6	7	-9	nt	-4	-6	nt	nt	nt	nt	nt
Cc1ccc(-c2nnc(-c3ccc4c(c3)OCO4)o2)cc1	-385	83*	49	55*	29	47	9	16	17	46	5
COc1cccc(NC(=O)c2ccc3nc(C)sc3c2)c1	16	89*	1	nt	72*	91*	80*	81*	95*	87*	84*
O=C(Nc1ccc2[nH]ncc2c1)c1cccc(F)c1	15	1	13	nt	-14	0	nt	nt	nt	nt	nt
Cc1ccc(S(=O)(=O)N(C)c2ccc(OC(=O)c3cccs3)cc2)cc1C	-6	2	-6	nt	-2	-15	nt	nt	nt	nt	nt
CCOc1cc(/C=N/NC(=O)c2cc(C)n(-c3ccc(F)cc3)c2C)ccc1O	-180	1	-5	-4	-1	-12	nt	nt	nt	nt	nt
O=C(O)c1cccc(-c2nnn(Cc3ccccc3Cl)n2)c1	18	43	4	-3	56*	82*	12	83*	94*	44	44
COc1ccc(N=Cc2c(O)c3ccccc3oc2=O)cc1	-110	90*	12	7	33	91*	70*	74*	84*	66*	49
O=[N+]([O-])c1c(NCCCO)cc(Sc2nc3ccccc3s2)c2nonc12	26	80*	-4	40	91*	82*	7	13	0	-3	0
CCOC(=O)C1=C(C)NC(=S)NC1/C=C/c1ccccc1 (stereo not drawn)	32	0	-5	14	-3	6	nt	nt	nt	nt	nt
COc1ccc(C2(C)NC(=O)N(CC3CCCCC3)C2=O)cc1 (stereo not drawn)	12	1	-5	nt	-8	-6	nt	nt	nt	nt	nt
O=C(NC1CCCCC1)N1CCC(c2nc(-c3ccc(S(=O)(=O)N4CCCC4)cc3)no2)CC1	16	0	0	-4	4	-9	nt	nt	nt	nt	nt
CC(C)(C)OC(=O)NN1CC(=O)N2Cc3ccccc3C[C@@H]2C1=O	7	-1	3	nt	4	-5	nt	nt	nt	nt	nt
C/C(=N\NC(=O)c1nn(C)c(C)c1Br)c1ccc(NC(=O)c2ccoc2C)cc1	-8	60*	-5	42	-7	41	-2	2	0	12	13
CCOC(=O)c1cn2nc(N3CCCCC3)ccc2n1	-305	71*	53*	32	68*	72*	72*	72*	93*	89*	78*
Cc1ccc(S(=O)(=O)Nc2ccc(Cl)cc2O)cc1	20	nt	-25	nt	nt	nt	nt	nt	nt	nt	nt
O=C(OC1CCc2ccccc2C1=O)c1ccccc1O (stereo not drawn)	0	80*	-10	-4	70*	82*	81*	80*	92*	67*	32
Cc1cccc(OCc2cc(-c3ccccc3)no2)c1C	19	67*	6	nt	55*	67*	9	43	70*	38	20
CCOC(=O)N1CCC(Nc2c(NCCCOC)c(=O)c2=O)CC1	18	-1	-3	22	-8	23	nt	nt	nt	nt	nt
COc1cc(S(=O)(=O)NCc2ccc(F)cc2)ccc1-n1cnnn1	7	-10	-12	nt	4	-7	nt	nt	nt	nt	nt
Cc1ncsc1C(=O)Nc1nc2c(s1)CC(C)CC2 (stereo not drawn)	-78	98*	35	40	92*	96*	-4	72*	93*	84*	26
O=C(c1ccc(F)cc1)N1CCC(C(=O)N2CCN(S(=O)(=O)c3cccc(Cl)c3)CC2)CC1	13	9	10	nt	-9	-18	nt	nt	nt	nt	nt
SMILES	SENP8 block-1	SENP7 block	TRAIL sens C8	PPC-1+TRAIL kill	SENP8 block-2	SENP6 inh	SENP8 confirm	SENP6 confirm	SENP7 conf	Casp3 SENP sel	Luc interf
CCOC(=O)/C(=N\Nc1ncnc2ccccc12)c1ccc(OC)cc1	15	65*	5	nt	74*	77*	24	70*	90*	48	8
Cc1ccc2oc(-c3ccccc3)nc2c1	-28	93*	12	9	88*	95*	-5	75*	100*	46	9
Cc1cccc(C(=O)N2CCCCCC2)c1	5	-11	-3	0	-8	-20	nt	nt	nt	nt	nt
CCOc1ccc(C(=O)Nc2cccc(C(=O)O)c2)cc1Cl	19	100*	49	26	97*	95*	98*	99*	102*	90*	98*
CCN(CC)S(=O)(=O)c1ccc2oc(Nc3ccccc3)nc2c1	15	31	8	nt	32	55*	28	24	71*	25	-2
CCCCCN(C(=O)CCC(=O)OC(C)C(=O)NC1CCCCC1)c1c(N)n(CCCC)c(=O)[nH]c1=O (stereo not drawn)	3	12	0	nt	-11	-13	nt	nt	nt	nt	nt
Nc1nc(-c2nc3ccccc3[nH]2)cs1	-30	28	36	-16	6	52*	46	42	72*	78*	58*
O=C(O)c1ccc(-c2nc3ccccc3s2)o1	-363	78*	8	4	77*	91*	87*	84*	92*	61*	82*
CN(CCO)c1ccc(C=NNc2ccc([N+](=O)[O-])cc2S(=O)(=O)Nc2ccccc2C(=O)O)cc1	30	-8	2	nt	7	7	nt	nt	nt	nt	nt
Cn1cccc1/C=C1\CC(C(C)(C)C)C/C(=C\c2cccn2C)C1=O (stereo not drawn)	14	9	10	-11	3	19	nt	nt	nt	nt	nt
O=C(Nc1ccccc1C(F)(F)F)N1CCN(c2ccccn2)CC1	-12	0	-7	10	6	-5	nt	nt	nt	nt	nt
Nc1ccc(-c2nc3ncccc3o2)c(O)c1	-285	-4	8	nt	-5	5	nt	nt	nt	nt	nt
Cc1ccc2nc(-c3ccccn3)[nH]c2c1	-91	91*	70*	nt	83*	90*	92*	91*	100*	96*	91*
O=C(NCc1ccccn1)c1ccc(NS(=O)(=O)c2ccccc2)cc1	8	-4	2	nt	10	6	nt	nt	nt	nt	nt

Assay outcomes as filed in PubChem BioAssay.
